The values that follow come from PubChem BioAssay (Tox21).

Records with an inconclusive call do not appear. A call without a number means that no potency is given here. Unmarked numbers belong to inactive results. Calls of active or inactive are those of the source. Calls come from the whole dose curve.
Potency is the fitted concentration of half-maximal effect.

The nature of this experiment: qHTS assay to identify small molecule agonists or antagonists of the thyroid stimulating hormone receptor (TSHR) signaling pathway - wild type cell line counter screen (AID 1259384). The settings on record: HEK293 wild type, cAMP HTRF counter-screen; series mostly up to 92.4 µM. The text has this:
U.S. Tox21 Program National Center for Advancing Translational Sciences [NCATS] NIH Chemical Genomics Center [NCGC] U.S. Environmental Protection Agency [EPA] National Institutes of Environmental Health Sciences [NIEHS] National Toxicology Program [NTP] U.S. Food and Drug Administration [FDA] Tox21 Assay Overview: TSHR is the receptor for thyrotropin (thyroid stimulating hormone or TSH), a member of the glycoprotein hormone family. TSH is released by the anterior pituitary gland and is the main regulator of thyroid gland growth and development. Upon binding circulating thyrotropin, a G-protein signal cascade activates adenylyl cyclase and […] cAMP concentration is increased. cAMP is a key second messenger involved extensively in cellular signal transduction pathways associated with the majority of G-protein coupled receptors (GPCRs). The activation of these GPCRs by neurotransmitters, lipids, nucleotides, peptides and hormones results in the activation or the inhibition of plasma membrane-bound adenylate cyclase through heterotrimeric G-proteins. A cell-based TSHR-Hek293 assay can be used to identify TSHR agonists. To eliminate the false positive compounds identified from screening a cell-based TSHR-Hek293 cell line, cAMP assay in a wild type Hek293 cells was used as a counter screening.
Tox21 Assay Protocol Summary: Hek293 cells (wild type) were dispensed at 800 cells/4 uL/well in 1536-well white plates using a Multidrop dispenser. After the assay plates were incubated at a 37 C/5% CO2 incubator for 18 hrs, 23 nL of compounds dissolved in DMSO, positive controls or DMSO only was transferred to the assay plate by a pin tool, followed by 1 ul medium containing Ro20-1724. After 30 min of incubation at room temperature, 2.5 ul/well of cAMP-d2 and 2.5 ul/well of anti-cAMP-cryptate were added respectively into the assay plates using a Flying Reagent Dispenser. The plates were incubated at room temperature for 1 hr. The fluorescence intensity in the plates was measured using an Envision plate reader. Each test compound was measured at 15 concentrations and in triplicates.
As to `CCCCC(CC)(CO)CO`, the Potency entry is “inactive”. Same read-out and setting: as for `Oc1ccc(O)c2c(O)cccc12`, the entry is “inactive”. Consider `CCCCc1cc2ccccc2c(OCCN(C)C)n1`, for which the Potency result is “inactive”. Still for that read-out and setting: as for `Oc1ccc(C(O)CNCCCCCCNCC(O)c2ccc(O)c(O)c2)cc1O` (stereo not given), the figure is 6.19 µM (active). Turning to `CCCCOC(O)CC` (stereo not given), the Potency result was “inactive”. On to `OCC1CC2CC1C1CCC(CO)C21` (stereo not given), for which the Potency entry is “inactive”.

As to `CN1CCC(OC(c2ccccc2)c2ccccc2)CC1`, the Potency entry was “inactive”. As to `O=C1[C@H](CC[C@H](O)c2ccc(F)cc2)[C@@H](c2ccc(O)cc2)N1c1ccc(F)cc1`, the Potency result was “inactive”. Still for that read-out and setting: to `CCCCCCCCCCCCCCC1CO1` (stereo not given) belongs “inactive”; to `N#CCCNCCC#N`, “inactive”; to `CCCCCOC(=O)c1ccc(O)cc1`, “inactive”. `CC(C)(C)c1cc(CO)cc(C(C)(C)C)c1O`: the Potency result was “inactive”.

Consider `Nc1ccc(C(=O)N2CC3CC(CN(Cc4ccccc4)C3)C2)cc1`, for which the Potency result was “inactive”. On the same count and under the same terms, as for `CC(=O)O[C@H]1C[C@@H]2CC[C@@H]3[C@H](CC[C@@]4(C)[C@H]3C[C@H]([N+]3(C)CCCCC3)[C@@H]4OC(C)=O)[C@@]2(C)C[C@@H]1N1CCCCC1`, the entry is “inactive”. The same measure, in the same setting: as for `COc1ccc([C@@H]2Sc3ccccc3N(CCN(C)C)C(=O)[C@@H]2OC(C)=O)cc1`, the entry is “inactive”; as for `CN1CCN(C2=Nc3ccccc3Sc3ccc(Cl)cc32)CC1`, “inactive”. Consider `O=[N+]([O-])c1cc[n+]([O-])cc1`, for which the Potency entry is “inactive”. `CC1(C)[C@H]2CC[C@]1(C)[C@H](O)C2`: the Potency result was “inactive”.

On to `CC[C@]12CCCN3CCc4c(n(c5ccccc45)C(=O)C1)[C@@H]32`, for which the Potency entry was “inactive”. The same measure, in the same setting: to `CCCC(=O)OCC` belongs “inactive”; to `CN(C)C/C=C(/c1ccc(Br)cc1)c1cccnc1`, “inactive”. Consider `CCCOc1ccc2nc(NC(=O)OC)[nH]c2c1`, for which the Potency result was “inactive”. Still for that read-out and setting: as for `CC(=O)OCCc1ccccc1`, the entry is “inactive”. For the molecule `O=C(C(=O)c1ccc(Br)cc1)c1ccc(Br)cc1`, the cAMP activity change is 5.87% [at 18.9 µM, stronger effect = higher value].

`O=C(Cl)c1c(Cl)cccc1Cl`: the Potency entry was “inactive”. The same measure, in the same setting: as for `O=C(NN1CCCC1)NS(=O)(=O)c1ccc(Cl)cc1`, the entry is “inactive”. Still for that read-out and setting: as for `O=C=NC1CCC(CC2CCC(N=C=O)CC2)CC1` (stereo not given), the entry is “inactive”. Turning to `CCN(CC)C(C)=O`, the Potency result was “inactive”. Same read-out and setting: to `CCCCCCCCN(C)C` belongs “inactive”. On the same count and under the same terms, to `CCN(CC)CCc1nc(-c2ccccc2)no1` belongs “inactive”; to `O=C(O)/C=C/c1cnc[nH]1`, “inactive”. On the same count and under the same terms, as for `Cn1sccc1=O`, the entry is “inactive”; as for `C=CC[N+]1([C@H]2C[C@H]3[C@@H]4CC[C@H]5C[C@H](OC(C)=O)[C@@H](N6CCCCC6)C[C@]5(C)[C@H]4CC[C@]3(C)[C@H]2OC(=O)CC)CCCCC1`, “inactive”. Regarding `C1CCC2OC2C1` (stereo not given), the Potency result is “inactive”. Same read-out and setting: to `CC1CCc2cc(F)cc3c(=O)c(C(=O)O)cn1c23` (stereo not given) belongs “inactive”; to `CCCCCCCCCC(=O)OCC`, “inactive”; to `Nc1ccc(C(=O)Nc2ccccc2N)cc1`, “inactive”. Same read-out and setting: as for `CCCCCCCCCO`, the entry is “inactive”; as for `CN1CCC(=C2c3ccccc3CCc3sccc32)CC1`, “inactive”. Regarding `C[Si](C)O[Si](C)(C)O[Si](C)(C)O[Si](C)C`, the Potency result was “inactive”.
